Source: article PMC12864922, “TDP-43 directly inhibits mRNA accumulation in neurites through modulation of mRNA stability”
Over roughly 9,900 sequences, “r (bound/input frequency ratio)” has its median near 0.7; the highest 2% begin near 6.5. The entries come from a sample that favours the highest values as a whole.

B1: ENSMUSG00000061578.134|Ksr2|58:63;126:130;148:163;199:203 (ssRNA)
RNA: GGGAGUUCUACAGUCCGACGAUCGCUUCGAUAUCCGCAUGCUAAUGGCUUCCCCCAAAGUCCCGAGUCCUGAGAACCGGGGCUGUGGCAAGAGAGUUCUGCACACAUCUCUCUGUGGGGCUAGCAAUGCCGGGGUUAAGUUCUCCCUCGGUGAUGGAGACGGUCCUGGCAUACCAUGAUGGGUUACAUGGCACACACACACACACAAACUGUUUACAAUGGUCUCCCUGCCUCUCACGGGCACACAUCCAGGAGAAUGCACAUAGAGAGGUUCUGUGGUCUCUGCUGUCGCCUGGUGCUGAAUCUCUUGCGGUCGCACUAGUGUGGAAUUCUCGGGUGUCAAGG
B2: ENSMUSG00000029636.224|Wasf3|112:116;205:212 (ssRNA)
RNA: GGGAGUUCUACAGUCCGACGAUCGCUUCGAUAUCCGCAUGCUAUUGCAGAGGGACCAGGACACUGCCUUCCCUUAGGUGCAUUAUUUACGUGGCCUGCAGCUCUUAAUAUCUCUCACUGUUUAUGAAAAGAAAGAUUCAGAUCCGGGGUGACAUACACACAGUUGACAGGGAAUGCCUGUGGGAUAAUUAAAAAUGGUUUUUGCUCAUGAGUUUGGGAUGUCACCCAGCCGCCCACAUCGCCUGCUAACACACACGACGCCUGUCCGCUUGGCCAGCUAUCCUGUAACACCUGCCAGUAGUAGCUCUUGCGGUCGCACUAGUGUGGAAUUCUCGGGUGUCAAGG
B3: ENSMUSG00000031028.392|Tub (ssRNA)
RNA: GGGAGUUCUACAGUCCGACGAUCGCUUCGAUAUCCGCAUGCUAAGCUCCUGGUGAUAAUGCCUUUUCUUGACCACUGGCGCUGUGAACACAGGCUAAUGGACUUCAGAUACCAGGGCCCCGGGAUCACCUGGGUUAGCCUCUCCCACAGGAAGAUCCCUUACCCCUCAUCCCCUCUUCUUUUUGGUCCUUGGCUGGGUAGCAAAUUGGUGAGAAGAGCAGCCUAGUCUGUAAGAGUGCAGGGCAGCUGGAACCUUAGGCAGCUCCUCUGUAUGCUACCGGCUCCACACCCUAACACUCUCCACCUCUUGCGGUCGCACUAGUGUGGAAUUCUCGGGUGUCAAGG
B4: ENSMUSG00000029028.200|Lrrc47 (ssRNA)
RNA: GGGAGUUCUACAGUCCGACGAUCGCUUCGAUAUCCGCAUGCUAUGUACCAGCACACAGCUGCCAUCCCUCGAGCCACAGUGCCUGGUCCUAAGGACCCAGCAGCUGCACAGAGGACUUGGUGGCCCCGUGCCUUGCCAUCUGGCUGAGAAGAGAACCAGACCCUCAGCCUUCCCCCUCGACACCUUCUCGUUGGUGACCUCUGACCUUAAAGGACCAUUUCUACCUUCUGUAAAAGAACACCUGUUUGGGGUUGCGUGCGGCUUUCAUCCUAAGGCCGUGCGAGAGCCGUUAGCUGUCAGAACCUCUUGCGGUCGCACUAGUGUGGAAUUCUCGGGUGUCAAGG
B5: ENSMUSG00000061578.980|Ksr2 (ssRNA)
RNA: GGGAGUUCUACAGUCCGACGAUCGCUUCGAUAUCCGCAUGCUAAUCCAUGACUCAGAAUUUUCCAGAGACCCAAUCCCUCGGGGUCCACUUAGUGAUGGGACCAUACAAGAGUUUAUUUCCAAUUAGAGAAUUGGGUCAACUGGGAAAGGCUUCUUUCCUGGUAACCCUGCUACUGAUACUAUGUUGAAACAGGAAUCGACUCUAACUGCUUUUUGGCCUCUUCCCUGCACGGGAGUCUCAAAAUCAAGUUUUUACCCAGUGGCCUCUGGGAUCCACUCUCUCUACUCCUGAACUCUUAAAACCUCUUGCGGUCGCACUAGUGUGGAAUUCUCGGGUGUCAAGG
B6: ENSMUSG00000061578.705|Ksr2 (ssRNA)
RNA: GGGAGUUCUACAGUCCGACGAUCGCUUCGAUAUCCGCAUGCUAUUGAGGUGCCUUCCUGUAGUCUCUUGUGUCAUCUUCUUCUAAGACCACUAAUAACACCGCCUUUCUCCUUGAUCCGGGCCUCAGACCUCUUCAGAGAUUCUUUCUCUGAAUGUACGUGGGGGACUCCAACAGAUGUUGGGAGAAGACUCAAUAUGAGCAUACGGGGUCAUUGUUCAAUCCUGUAUCAAGACCUUGGAGUUGUCUAAGGCUGUGGGUUUUAAAUACCUGCUGCAGGCCUCCCAUCUCUGGCUCUUUGUUUCCUCUUGCGGUCGCACUAGUGUGGAAUUCUCGGGUGUCAAGG
B7: ENSMUSG00000058297.32|Spock2|59:63;67:80;89:100;114:120;129:138;144:169 (ssRNA)
RNA: GGGAGUUCUACAGUCCGACGAUCGCUUCGAUAUCCGCAUGCUACAAAUGGAUCCGGAAGUCAGUGCGGAGGACCCUGGCUCCAGUGGGGGAGGACUGGGGACACACGCUACACACAUACACACAUAUGAGAACACACACAUACAUGUGAGAUGUGACACACACAUGUGAGAACACACAUACUGAGAACACACACACACACACACACACACACAUGUGAGUCACCCAAAGGUCCCUAUGUUAUUGAUUUUCAAAUGCACACUUUCACACACAAGGAUACACUAACAGACCAAAAUCAAUGAGAUCUCUUGCGGUCGCACUAGUGUGGAAUUCUCGGGUGUCAAGG
B8: ENSMUSG00000058297.32|Spock2 (ssRNA)
RNA: GGGAGUUCUACAGUCCGACGAUCGCUUCGAUAUCCGCAUGCUACAAAUGGAUCCGGAAGUCAGUGCGGAGGACCCUGGCUCCAGUGGGGGAGGACUGGGGAGUGUGGCUUGUGUGUAUGUGUGAUAUGAGAUGUGUGUGUAUGAUGUGAGAUGUGAGUGUGUGAUGUGAGAUGUGUGUAUGUGAGAUGUGUGUGUGUGUGUGUGUGUGUGUGAUGUGAGUCACCCAAAGGUCCCUAUGUUAUUGAUUUUCAAAUGCACACUUUCACACACAAGGAUACACUAACAGACCAAAAUCAAUGAGAUCUCUUGCGGUCGCACUAGUGUGGAAUUCUCGGGUGUCAAGG
B9: ENSMUSG00000058297.34|Spock2|47:51;55:68;77:88;102:108;117:126;132:157 (ssRNA)
RNA: GGGAGUUCUACAGUCCGACGAUCGCUUCGAUAUCCGCAUGCUAGAAGUCAGUGCGGAGGACCCUGGCUCCAGUGGGGGAGGACUGGGGACACACGCUACACACAUACACACAUAUGAGAACACACACAUACAUGUGAGAUGUGACACACACAUGUGAGAACACACAUACUGAGAACACACACACACACACACACACACACAUGUGAGUCACCCAAAGGUCCCUAUGUUAUUGAUUUUCAAAUGCACACUUUCACACACAAGGAUACACUAACAGACCAAAAUCAAUGAGAUGUCCCUGAUCCUCUCUUGCGGUCGCACUAGUGUGGAAUUCUCGGGUGUCAAGG
B10: ENSMUSG00000058297.33|Spock2 (ssRNA)
RNA: GGGAGUUCUACAGUCCGACGAUCGCUUCGAUAUCCGCAUGCUAGAUCCGGAAGUCAGUGCGGAGGACCCUGGCUCCAGUGGGGGAGGACUGGGGAGUGUGGCUUGUGUGUAUGUGUGAUAUGAGAUGUGUGUGUAUGAUGUGAGAUGUGAGUGUGUGAUGUGAGAUGUGUGUAUGUGAGAUGUGUGUGUGUGUGUGUGUGUGUGUGAUGUGAGUCACCCAAAGGUCCCUAUGUUAUUGAUUUUCAAAUGCACACUUUCACACACAAGGAUACACUAACAGACCAAAAUCAAUGAGAUGUCCCUCUCUUGCGGUCGCACUAGUGUGGAAUUCUCGGGUGUCAAGG
B11: ENSMUSG00000058297.35|Spock2 (ssRNA)
RNA: GGGAGUUCUACAGUCCGACGAUCGCUUCGAUAUCCGCAUGCUAAGUGCGGAGGACCCUGGCUCCAGUGGGGGAGGACUGGGGAGUGUGGCUUGUGUGUAUGUGUGAUAUGAGAUGUGUGUGUAUGAUGUGAGAUGUGAGUGUGUGAUGUGAGAUGUGUGUAUGUGAGAUGUGUGUGUGUGUGUGUGUGUGUGUGAUGUGAGUCACCCAAAGGUCCCUAUGUUAUUGAUUUUCAAAUGCACACUUUCACACACAAGGAUACACUAACAGACCAAAAUCAAUGAGAUGUCCCUGAUCCUGCCCCUCUCUUGCGGUCGCACUAGUGUGGAAUUCUCGGGUGUCAAGG
B12: ENSMUSG00000058297.34|Spock2 (ssRNA)
RNA: GGGAGUUCUACAGUCCGACGAUCGCUUCGAUAUCCGCAUGCUAGAAGUCAGUGCGGAGGACCCUGGCUCCAGUGGGGGAGGACUGGGGAGUGUGGCUUGUGUGUAUGUGUGAUAUGAGAUGUGUGUGUAUGAUGUGAGAUGUGAGUGUGUGAUGUGAGAUGUGUGUAUGUGAGAUGUGUGUGUGUGUGUGUGUGUGUGUGAUGUGAGUCACCCAAAGGUCCCUAUGUUAUUGAUUUUCAAAUGCACACUUUCACACACAAGGAUACACUAACAGACCAAAAUCAAUGAGAUGUCCCUGAUCCUCUCUUGCGGUCGCACUAGUGUGGAAUUCUCGGGUGUCAAGG
B13: ENSMUSG00000058297.33|Spock2|53:57;61:74;83:94;108:114;123:132;138:163 (ssRNA)
RNA: GGGAGUUCUACAGUCCGACGAUCGCUUCGAUAUCCGCAUGCUAGAUCCGGAAGUCAGUGCGGAGGACCCUGGCUCCAGUGGGGGAGGACUGGGGACACACGCUACACACAUACACACAUAUGAGAACACACACAUACAUGUGAGAUGUGACACACACAUGUGAGAACACACAUACUGAGAACACACACACACACACACACACACACAUGUGAGUCACCCAAAGGUCCCUAUGUUAUUGAUUUUCAAAUGCACACUUUCACACACAAGGAUACACUAACAGACCAAAAUCAAUGAGAUGUCCCUCUCUUGCGGUCGCACUAGUGUGGAAUUCUCGGGUGUCAAGG
B14: ENSMUSG00000058297.42|Spock2 (ssRNA)
RNA: GGGAGUUCUACAGUCCGACGAUCGCUUCGAUAUCCGCAUGCUAGUGGCUUGUGUGUAUGUGUGAUAUGAGAUGUGUGUGUAUGAUGUGAGAUGUGAGUGUGUGAUGUGAGAUGUGUGUAUGUGAGAUGUGUGUGUGUGUGUGUGUGUGUGUGAUGUGAGUCACCCAAAGGUCCCUAUGUUAUUGAUUUUCAAAUGCACACUUUCACACACAAGGAUACACUAACAGACCAAAAUCAAUGAGAUGUCCCUGAUCCUGCCCCUCAGCCCAACACCUGGAAUCCCUGCCCUGCCUAAUCAGCCCUACUCUUGCGGUCGCACUAGUGUGGAAUUCUCGGGUGUCAAGG
B15: ENSMUSG00000058297.36|Spock2 (ssRNA)
RNA: GGGAGUUCUACAGUCCGACGAUCGCUUCGAUAUCCGCAUGCUAGAGGACCCUGGCUCCAGUGGGGGAGGACUGGGGAGUGUGGCUUGUGUGUAUGUGUGAUAUGAGAUGUGUGUGUAUGAUGUGAGAUGUGAGUGUGUGAUGUGAGAUGUGUGUAUGUGAGAUGUGUGUGUGUGUGUGUGUGUGUGUGAUGUGAGUCACCCAAAGGUCCCUAUGUUAUUGAUUUUCAAAUGCACACUUUCACACACAAGGAUACACUAACAGACCAAAAUCAAUGAGAUGUCCCUGAUCCUGCCCCUCAGCCCCUCUUGCGGUCGCACUAGUGUGGAAUUCUCGGGUGUCAAGG

What follows are binders tested against TDP-43 (Homo sapiens, UniProt Q13148 1-414) (assay: RNA Bind-n-Seq with designed 260-mer pool; 25 mM Tris-HCl, 150 mM KCl, 3 mM MgCl2, BSA (printed 500 mg/mL), 20 units/mL SUPERase IN; pH not stated; 500 nM RNA pool, 1 h, 4 C; TDP-43 5, 50, 500 nM; high values mean tight binding). Conditions: protein: recombinant; tags: SBP (GST cleaved off with PreScission; pGEX-GST-SBP).
Sequence of TDP-43 (Q13148 whole entry): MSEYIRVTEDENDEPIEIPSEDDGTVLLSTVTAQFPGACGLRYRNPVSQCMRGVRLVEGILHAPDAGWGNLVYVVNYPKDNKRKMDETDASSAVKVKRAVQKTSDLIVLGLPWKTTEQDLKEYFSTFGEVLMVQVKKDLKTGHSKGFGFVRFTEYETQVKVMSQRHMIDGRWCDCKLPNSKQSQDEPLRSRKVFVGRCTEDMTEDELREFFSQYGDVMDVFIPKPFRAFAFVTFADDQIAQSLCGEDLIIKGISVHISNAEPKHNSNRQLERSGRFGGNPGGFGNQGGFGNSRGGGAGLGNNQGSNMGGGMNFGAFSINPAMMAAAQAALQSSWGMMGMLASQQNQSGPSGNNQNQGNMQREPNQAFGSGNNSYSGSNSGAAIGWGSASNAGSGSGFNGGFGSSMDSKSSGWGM
Summary of the method: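 For each oligo, R gives binding as its mapped-read-normalized abundance after pulldown divided by its abundance in input. Bead-captured SBP-tagged TDP-43 (5, 50 or 500 nM) was incubated with 500 nM of an in vitro-transcribed 260-nt 3′ UTR oligo pool for 1 h at 4 °C in 25 mM Tris-HCl, 150 mM KCl, 3 mM MgCl2, BSA and SUPERase IN on streptavidin beads. Washed, biotin-eluted RNA was reverse transcribed, PCR-amplified and sequenced.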
B1 was tested, and the binding signal was 1.51 R (bound/input frequency ratio). B2 was tested, and the binding signal was 1.64 R (bound/input frequency ratio). With B3 the binding signal was 0.459 R (bound/input frequency ratio). For B4, the binding signal was 0.283 R (bound/input frequency ratio). With B5 the binding signal was 0.19 R (bound/input frequency ratio). For B6, the binding signal was 0.309 R (bound/input frequency ratio). In the case of B7, the binding signal is reported as 3.96 R (bound/input frequency ratio). With B8 the binding signal was 7.46 R (bound/input frequency ratio). With B9 the binding signal was 2.69 R (bound/input frequency ratio). With B10 the binding signal was 8.02 R (bound/input frequency ratio). With B11 the binding signal was 8.03 R (bound/input frequency ratio). With B12 the binding signal was 8.82 R (bound/input frequency ratio). For B13, the binding signal was 2.93 R (bound/input frequency ratio). In the case of B14, the binding signal is reported as 5.18 R (bound/input frequency ratio). For B15, the binding signal was 5.98 R (bound/input frequency ratio).
